# From ChEMBL document CHEMBL3988442, “University of Dundee, Small-Polar-MMV Screening Library” (2021)
# Out of some 48,000 compounds screened, about 13,000 (27%) showed an effect of 50% or more. The list shows a part of the results.
# Tested on: Wolbachia pipientis
# Assay: Anti-Wolbachia Cell-Based Screen
# Format: functional
# Parameters: scale not given: in the data most compounds retested in dose-response had high values
# Settings: 5 µM
row,Structure (SMILES),Percent Effect [%]
1,CN(C)CCN(Cc1ccc(Cl)cc1)C(=O)c1cnccn1,-5.634
2,CC(C)(C)CN1CC(O)CN(C(=O)c2cccc(C(F)(F)F)c2)CC1=O (stereo not given),85.94
3,O=C(Nc1ccc(CCN2CCC(O)CC2)cc1)C1CCOCC1,8.941
4,O=C(Cc1cccs1)NC1(C(=O)NCC2CC2)CCCC1,4.522
5,CCCS(=O)(=O)N1CCO[C@H]2[C@@H](Oc3cccnc3)CC[C@@H]21.O=C(O)C(F)(F)F,101.6
6,Cc1nccn1C1CCCN(C(=O)COCC(F)(F)F)C1 (stereo not given),9.036
7,Cc1cc(C)c(CNC(=O)N(C)Cc2sccc2C)c(=O)[nH]1,-0.6521
8,CCOCCn1nc(C)cc1C(=O)N1CCOCC(CO)C1 (stereo not given),-4.092
9,O=C(NS(=O)(=O)Cc1ccc(F)cc1)C1CCOc2ccccc21 (stereo not given),-4.826
10,CCC(=O)N1CCC(c2nc3ccc(NC(C)C)cn3n2)CC1,-7.587
11,CN(CC(=O)NCc1ccccn1)C1CCCN(c2cccnn2)C1 (stereo not given),106.6
12,Cc1cc(C(=O)NCCN2CCC(C)CC2)nn1C(C)(C)C,102.5
13,Cl.Cl.c1c(CN2CCCCC2)nc2n1CCNC2,4.844
14,O=C(NC1CCCC1)c1nc2c(o1)CN(C(=O)CO)C2,-3.342
15,Cc1cccc(CO[C@H]2CO[C@@]3(CCN(S(=O)(=O)N(C)C)C3)C2)n1,-27.75
16,Cc1ccc(C)c(C(O)Cn2cc(Cl)c(=O)[nH]c2=O)c1 (stereo not given),3.012
17,CN(C)c1ccc(NC(=O)NCc2ccc(Cl)s2)cn1,9.088
18,O=C(CCN1CCN(c2ccc3nncn3n2)CC1)N1CCCCC1,90.26
19,Cc1cccc(C(C(=O)N(C)Cc2ccon2)N(C)C)c1 (stereo not given),3.369
20,CC(C)(C)c1cn(CC2CCCN(c3cnc4ccccc4n3)C2)nn1 (stereo not given),0.2574
21,OCc1csc(N2CCCC(COc3cccc(F)c3)C2)n1 (stereo not given),96.77
22,COc1ccc(CN2C[C@H](O)C[C@H]2c2nc(-c3ccccc3)no2)cc1,10.67
23,CC1CN(Cc2cccnc2)CCN1c1ccc2nncn2n1 (stereo not given),111.3

row,Structure (SMILES),Percent Effect [%]
1,CN(C)CC1(O)CCN(S(=O)(=O)c2ccc(F)cc2)C1 (stereo not given),-17.25
2,CC1CN(Cc2cccc(CN)c2)CCO1 (stereo not given),-7.811
3,Cn1cncc1C(=O)N1CCCC(c2ccn[nH]2)C1 (stereo not given),108.7
4,Cc1ccsc1CCNC(=O)C1(Oc2cccnc2C)CCNCC1,14.81
5,CNC(=O)CN1CCC(NC(=O)N(C)Cc2cc(C)on2)CC1,7.433
6,COc1ccc(C(=O)N2CC(=O)N(C3CCC3)CC(O)C2)cc1OC (stereo not given),103.9
7,CCN1C(=O)CCC12CCCN(Cc1nccs1)C2.O=C(O)C(F)(F)F (stereo not given),30.34
8,CCn1nccc1CN(C)C(=O)Cn1nc(C)c(C)c1C,98.15
9,Cc1n[nH]cc1CNCC(c1ccsc1)N(C)C (stereo not given),26.65
10,CC(C)(C)C(=O)N1C[C@@H](F)[C@@H](OCc2nc3ccccc3o2)C1,-2.26
11,Cc1cccc(NC(=O)CNC(=O)Cn2ncc(Cl)c(Cl)c2=O)c1C,-3.817
12,O=C(C1CC(=O)N(c2ccccc2Br)C1)N1CCN(CC(F)(F)F)CC1 (stereo not given),5.588
13,CN(C)Cc1cc(C2CCCN(S(=O)(=O)c3cccc(Cl)c3)C2)nn1C (stereo not given),157.3
14,CCc1nc(C2CCCN2Cc2nccn2Cc2ccccc2)no1 (stereo not given),3.12
15,Cc1cc(NC(=O)N2CCOCC2)nn1-c1ccccc1Cl,-5.01
16,Cc1cc(CN2CCCC2)cc(Oc2ccc(C(F)(F)F)cn2)c1,9.077
17,CN(CCN1CCN(c2ccccc2)CC1)C(=O)Nc1ccncc1,-6.47
18,Cc1ccccc1N1CCCN(C(=O)CCCn2ccnc2C)CC1,7.495
19,CCC(=O)Nc1ccc2c(ccn2CCOC)c1,8.893
20,Nc1nccnc1C(=O)N(Cc1ccco1)CC1CCCO1 (stereo not given),3.477
21,Cc1cc(Cl)ccc1NCC(=O)Nc1cc(C(C)(C)C)no1,-19.79
22,CCOC(=O)c1cn(CC(O)c2ccccc2OC)nn1 (stereo not given),-11.75
23,Cc1ncccc1OC1(C(=O)NCc2noc(C(C)C)n2)CCNCC1,-7.244

row,Structure (SMILES),Percent Effect [%]
1,CN(C)C(=O)COCc1cncc2c1CCN(Cc1nccn1C)C2,-3.709
2,CCCn1nc2c(cc1=O)CN(CC(=O)Nc1cc(C)no1)CC2,-28.4
3,CC(Cn1cccn1)NC(=O)N(C)Cc1ccc(Cl)s1 (stereo not given),-9.644
4,COc1ccc(-c2nnc([C@H]3CCN(C4CCC4)C3)o2)cc1,-7.791
5,CN(C)c1nccc(N2CCO[C@H]3CN(Cc4nccn4C)C[C@H]32)n1.O=C(O)C(F)(F)F,90.41
6,Cc1ccccc1CSc1nc(N)cc(N2CCCC(O)C2)n1 (stereo not given),-23.5
7,O=C(CCn1cccn1)N1CCC(C2CCN(c3ncccn3)CC2)C1 (stereo not given),0.2616
8,CC(Cn1cccn1)NC(=O)NCCc1cnn(C)c1 (stereo not given),-2.639
9,Cn1ncnc1NS(=O)(=O)c1ccc(F)cc1Cl,-0.8831
10,CCN(Cc1cccc(Cl)c1)Cn1nc(C)c2c(C)onc2c1=O,4.514
11,Cc1cc(C[C@@H]2COC[C@@H]2NC(=O)CN2CCCC2)on1,-5.725
12,Cc1cc(C)n(CCCN(CCN2CCOCC2)Cc2ccco2)n1,110.7
13,Cn1ncc2c(=O)[nH]c(CN3CCCC3c3cccs3)nc21 (stereo not given),-2.053
14,c1cnn(CCNCCCOc2ccc3c(c2)OCO3)c1,-9.966
15,c1cc(-c2cnccn2)cc(-c2ccn(CCCN3CCCCC3)n2)c1,-2.928
16,COc1ccc(-c2nc(CN3CCCC3Cn3cccn3)no2)cc1 (stereo not given),1.848
17,CN(C)c1cccc(C(=O)N2CCCC2c2ncc3c(n2)CCNC3)c1.Cl (stereo not given),118.3
18,Cc1ccc(OCCC(=O)N(C)CCC#N)cc1C,-4.451
19,CC(C)(C)C(=O)NCCNc1cc(N2CCCC2)ncn1,-0.9567
20,COc1cccc(CNC[C@@]2(COc3cccnc3)C[C@@H](O)[C@@H](O)C2)c1.Cl.Cl,-11.87
21,COCC1Cn2nnc(-c3cnn(C)c3)c2CN1Cc1ccoc1.O=C(O)C(F)(F)F (stereo not given),100.4
22,O=C(NC1CC(=O)N(C2Cc3ccccc3C2)C1)c1csnn1 (stereo not given),-8.023
23,CN1CC(=O)N(c2ccccc2)CC12CCN(CC1CC1)C2.O=C(O)C(F)(F)F.O=C(O)C(F)(F)F (stereo not given),-12.9

row,Structure (SMILES),Percent Effect [%]
1,O=S(=O)(NCC1CCOc2ccccc2C1)N1CCOCC1 (stereo not given),11.66
2,CC(=O)Nc1nc(C(=O)N2CCCC(n3cncn3)C2)cs1 (stereo not given),110.6
3,CN1N=C(C(=O)N2CCN(c3ncccn3)CC2)CCC1=O,16.67
4,CCS(=O)(=O)N1CCOC2(CCCN(c3ncc(F)cn3)C2)C1 (stereo not given),-5.745
5,O=C(NCc1nc2cc(F)ccc2[nH]1)c1ccc[nH]1,85.11
6,CN(CCCNS(=O)(=O)N1CCC2(CC1)OCCO2)c1ccccc1,15.24
7,Cn1cc(CNC2CC3(CCN(S(C)(=O)=O)CC3)c3ccccc32)cn1.O=C(O)C(F)(F)F (stereo not given),94.6
8,CCc1oc(C(=O)NCCSc2ncn[nH]2)cc1CN1CCCC1,77
9,CC(C)(C)CN1CC(COc2ccccc2)Oc2ccncc2S1(=O)=O (stereo not given),80.37
10,O=c1[nH]c2c(c(=O)n1C1CCCCC1)CCC2NCCc1ccccc1 (stereo not given),24.49
11,CC(=O)N1N=C(Cc2ccccc2)OC1C(=O)NCC(=O)OC(C)(C)C (stereo not given),112
12,CCOc1ccc(C(=O)CCC(=O)NCCc2nncn2CC)cc1C,-15.05
13,O=C(c1cccc2[nH]ccc12)N1CCC2(CCOC2)C1 (stereo not given),-0.4242
14,c1cncc(COCC2CN(Cc3ccco3)Cc3ccnn3C2)c1 (stereo not given),-0.3306
15,CN(C)c1ncnc2c1CCN(S(=O)(=O)c1cccc3nsnc13)C2,10.74
16,O=C(c1cnc(-c2ccccc2)s1)N1CCOC2(CCCC2)C1,-9.958
17,CC(C)c1nc(O)c2nnn(C[C@H]3CCCN(Cc4cccs4)C3)c2n1,127.4
18,Cc1nc(C)n(CC2CCCCN2Cc2ncc(C(C)(C)C)o2)n1 (stereo not given),8.215
19,N#Cc1ccccc1CN1C[C@@H]2CC[C@H](C1)N(CC1CCC1)C2=O,-9.781
20,CCOCC1CN(S(=O)(=O)Cc2ccccc2)Cc2nccn2C1 (stereo not given),112.8
21,CN(C)C(CNC(=O)c1nc(N2CCOCC2)ncc1Cl)c1ccco1 (stereo not given),-7.125
22,N#Cc1ccccc1CN1C[C@@H]2CC[C@H](C1)N(Cc1cscn1)C2=O,-11.1
23,COc1ccc(-c2cc(N)ccn2)c(OC)c1OC,-25.01

row,Structure (SMILES),Percent Effect [%]
1,CC(C)[C@]1(O)CN(C(=O)COCC(N)=O)C[C@H]1C,89.06
2,Cc1cnn(CC2CCCN2C(=O)c2sccc2-n2cnnn2)c1 (stereo not given),107.4
3,CC(C)c1cc(CN(C)C(=O)CN2CCC(C(N)=O)CC2)no1,136.4
4,CC(=O)N1CCCc2sc(C(=O)Nc3ccc(C)nc3)nc21,-6.006
5,COCc1noc(CN2CC(=O)N(C)c3ccccc3C2=O)n1,-11.96
6,CNC(=O)[C@@]12CCCN(c3ncccn3)[C@@H]1CN(c1ncc(F)cn1)C2,0.8573
7,Cc1ccc(C(CNCc2ccc(C#N)cc2)N2CCOCC2)s1 (stereo not given),1.867
8,Cc1c(C2CC2)n[nH]c1NC(=O)C1CCCN(C(=O)NCC(C)C)C1 (stereo not given),117.7
9,CC(C)Oc1cccc(CNC(=O)NC2(CO)CCCC2)c1,12.23
10,O=C(N[C@@H]1CC[C@@H](N2CCCC2)[C@@H]1O)c1cc2ccccc2[nH]1,132.3
11,CCn1nc(C)c(NC(=O)c2cc(NC(=O)C3CC3)n(C)n2)c1C,-7.543
12,O=C1CO[C@H](c2ccc(NS(=O)(=O)Cc3ccccc3)cc2)[C@@H](CO)N1,-3.508
13,CC(C)C(=O)NC1CCN(Cc2cccc3c2OCCO3)CC1,6.757
14,Cc1nc(C)n(CC2CN(c3ncnc4[nH]ccc34)CCO2)n1 (stereo not given),9.938
15,Cc1ccc(CN2CCOC3(CCN(C(=O)C4CC=CC4)CC3)C2)cc1.O=C(O)C(F)(F)F,15.78
16,CNC(=O)[C@H]1C[C@H]2OCC[C@H]2N(CCOc2ccc(Cl)cc2)C1.O=C(O)C(F)(F)F,-0.765
17,O=C(NC1CCCc2nc(N3CCOCC3)ncc21)C1CCCC1 (stereo not given),122.7
18,Cc1nc(CN2C(=O)C[C@@H]3[C@@H]2CCN3CC2CCOCC2)cs1.O=C(O)C(F)(F)F,145.4
19,COc1cccc2c1N(S(=O)(=O)c1cc(C(=O)O)cs1)CCC2,-3.989
20,O=C(O)C(F)(F)F.O=C(O)C(F)(F)F.c1csc(CN2CC3(CCN(Cc4ccsc4)C3)C2)n1,-7.051
21,COc1ccnc(N2CCN(C(=O)CCc3cnn(C)c3)CC2)n1,36.6
22,Cc1nc([C@H]2C[C@@H]3CCN(C(=O)c4ccnnc4)C[C@H]3O2)sc1C,-5.019
23,CC(C)N(C)[C@@H]1CCN(Cc2ccco2)[C@H]1Cc1ccccc1,2.864
